Mot1-301 SUMO – yeast Mot1-301 growth rescue at high temperature, primary screen, SUMOylation pathway inhibitor project, S. cerevisiae, ATP luminescence, 38.5C; S. cerevisiae Mot1-301 growth rescue; percent above DMSO median, 100 means doubled; growth rescue, % at 18.8 µM; 320,000 compounds, 1% hits; AID 2716, 2010;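 active = every valid replicate shows activation above 250% relative to neutral control wells; inactive = the rest, any valid replicate at or below 250%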;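 note: OY570 slx delta 5 strain wells were the positive control but not used for scaling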
ATG4B inhibitor – ATG4B protease inhibitors, primary screen, biochemical, fluorescence, uHTS; Cysteine protease ATG4B (Homo sapiens), Q9Y4P1; ATG4B cleavage of LC3-PLA2, NBD-HPC fluorescence, 1 h; inhibition, % at 8.33 µM; 340,000 compounds, 0.51% hits; in the data active = inhibition above about 40%
Target sequence (Q9Y4P1 whole entry, looked up): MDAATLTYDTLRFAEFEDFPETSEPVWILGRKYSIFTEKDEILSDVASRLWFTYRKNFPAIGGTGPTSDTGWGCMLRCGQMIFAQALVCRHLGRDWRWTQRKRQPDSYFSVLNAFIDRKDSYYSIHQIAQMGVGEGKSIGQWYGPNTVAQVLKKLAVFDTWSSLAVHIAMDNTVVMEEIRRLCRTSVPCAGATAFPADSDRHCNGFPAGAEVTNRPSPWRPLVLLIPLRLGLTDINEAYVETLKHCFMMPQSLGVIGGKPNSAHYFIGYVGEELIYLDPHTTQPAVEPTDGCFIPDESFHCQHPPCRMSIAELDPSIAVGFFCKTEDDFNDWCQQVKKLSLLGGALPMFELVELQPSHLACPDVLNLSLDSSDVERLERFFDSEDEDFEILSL
Efflux pump mplx – inhibitors of Candida efflux pumps in yeast, primary screen, S. cerevisiae, Nile Red, multiplex; 330,000 compounds, 0.44% hits; inhibition, % at 10 µM; S. cerevisiae Candida pump triplex; AID 485275, 2010;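 active = plate passing quality check with inhibition over a set limit, or well fluorescence over plate mean plus 4 SD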;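 note: Nile Red retained in pooled yeast measured as flow cytometry median fluorescence; 0% = buffer negative control and 100% = Enniatin B positive control; higher means more Nile Red kept so more efflux inhibition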
V-ATPase pH – regulators of yeast V-ATPase proton pumping, primary screen, pHLuorin cytosolic pH fluorescence. S. cerevisiae. response, % at 10 µM. 350,000 compounds, 0.37% hits; in the data active = response mostly above about 7.3%, no sharp cut-off; inactive = mostly below about 5.4%; note: actives read high
AI-2 QS mod – Vibrio harveyi AI-2 quorum sensing modulators, primary screen, JMH597 strain, luminescence/OD600 ratio; 300,000 compounds, 0.4% hits; activity change, % at 7.5 µM; Vibrio harveyi JMH597 AI-2 luminescence/OD600 ratio, 9 h; hits give low values; strain lacks LuxN and CqsS sensors; 0 = neutral-control median; AID 2094, 2009; in the data active = activity change below about -75%, passing the limit was not always enough; inconclusive = no clear call, values can overlap the other calls;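 note: luminescence divided by OD600 gain over 9 h not by final OD600 alone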
JMH597 growth – Vibrio harveyi growth inhibition, confirmation, counter-screen for AI-2 quorum sensing project, JMH597 strain, OD600 absorbance; shares compounds with AI-2 QS mod; 9 h; lacks LuxN and CqsS sensors; growth inhibition, % at 7.5 µM; 750 compounds, 1% hits; AID 2726, 2010;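 active = every replicate shows growth inhibition above 50%; inconclusive = at least half, but not all, replicates pass that cutoff; inactive = fewer than half of replicates pass it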
BB721 const-QS lum – luminescence inhibition in constitutive-on V. harveyi, confirmation, counter-screen for LuxS inhibitor project, strain BB721, luminescence readout | shares compounds with AI-2 QS mod | Vibrio harveyi BB721 luminescence, 9 h | inhibition, % at 7.5 µM | 750 compounds, 95% hits | AID 2727, 2010;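 active = inhibition above about 80% in every replicate, not just on average, limit read from the data; inconclusive = at least half of replicates past the limit, but not all; inactive = fewer than half of replicates past the limit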
BB721 growth rt – growth inhibition of V. harveyi BB721, confirmation, cytotoxicity control for AI-2 quorum sensing inhibitors, strain BB721, absorbance OD600. AID 2728, 2010. shares compounds with AI-2 QS mod. Vibrio harveyi BB721 growth, 9 h. growth inhibition, % at 7.5 µM. 750 compounds, 3% hits;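 active = every replicate shows growth inhibition above 50%; inconclusive = at least half but not all replicates above 50% inhibition; inactive = under half of replicates above 50% inhibition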
AI-2 QS JMH597 – Vibrio harveyi AI-2 signaling luminescence modulation – JMH597 strain, confirmation; shares compounds with AI-2 QS mod; Vibrio harveyi JMH597 AI-2 quorum sensing luminescence, 9 h; luxN and CqsS knockout, AI-2 only; 750 compounds, 97% hits; inhibition, % at 7.5 µM;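 active = every replicate shows more than 75% inhibition of signal versus neutral control wells; inconclusive = half to three quarters of replicates exceed 75% inhibition; inactive = fewer than half of replicates exceed 75% inhibition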
An asterisk follows results filed as active; i = inactive; ? = inconclusive; . = not tested or not shown. Shown are actives, neighbours in structure and some others; about 2.5% of the full set was active somewhere.

SMILES	Mot1-301 SUMO	ATG4B inhibitor	Efflux pump mplx	V-ATPase pH	AI-2 QS mod	JMH597 growth	BB721 const-QS lum	BB721 growth rt	AI-2 QS JMH597
COc1ccc(S(=O)(=O)N2CCN(C(=O)c3ccc(C)o3)CC2)cc1	-1.6	-5.3	0.2	0.9	8.2	.	.	.	.
COCc1nnc(NC(=O)c2cccc(NC(=O)c3ccccc3)c2)s1	-9.1	-3.4	0.2	-1.7	26.5	.	.	.	.
O=S(=O)(c1cc(F)ccc1F)N1CCN(c2ncccn2)CC1	-9.7	-2.7	-0.1	-0.2	40.6	.	.	.	.
O=[N+]([O-])c1ccc(-c2csc3[n+]2CCS3)cc1	-23.9	0.6	-0.1	0.4	19.9	.	.	.	.
O=C(COC(=O)C1=COCCO1)Nc1ccccc1	-3.6	5.2	-0.2	3.4	18.5	.	.	.	.
COc1ccc(CN=Cc2c(O)[nH]c3ccccc23)cc1	82.3	-0.4	-0.1	-3.4	-90.2*	22.3	96.2*	3.2	97.4*
CCCSc1nsc(NC(=O)c2cccnc2OCC)n1	.	4.0	0.0	3.1	-94.8*	68.7	99.6*	-24.6	99.7*
CC1CCN(C(=O)c2cc(-c3ccccc3O)on2)CC1	-13.9	2.3	0.3	-2.1	-84.0*	-4.7	95.3*	12.4	96.5*
CC(C)(C)OC(=O)N[C@H](C(=O)OC(C)(C)C)c1ccc2c(c1)OCO2	-10.2	-2.7	0.1	-0.8	.	.	.	.	.
O=C(NCCc1c[nH]c2ccccc12)c1ccc(Cl)cc1	717.2	5.9	0.0	4.9	-84.7*	0.0	93.5*	24.4	95.0*
Cc1ccc(NC(=O)CCOc2ccccc2C)cc1C	20.6	-5.2	0.0	-1.1	-78.3*	39.1	91.7*	30.8	93.4*
Cc1ccc(O)c(/C=N/NC(=O)Cc2ccc(Cl)cc2)c1	54.2	6.0	0.0	1.4	-93.3*	31.0	98.6*	32.8	98.9*
Nc1cccc2c1C(=O)N(CCOc1ccc(F)cc1)C2=O	i	-11.7	-0.1	1.1	9.0	.	.	.	.
Cc1ccccc1OCCNC(=O)c1ccc2ccccc2n1	-5.4	-1.2	0.1	1.7	-78.5*	23.7	91.1*	6.8	93.8*
O=C(Cc1ccccc1)Nc1ccc(NC(=O)c2ccco2)cc1	8.9	-9.1	-0.1	-3.3	18.3	.	.	.	.
CS(=O)(=O)N(CC(=O)Nc1cccc(Br)c1)Cc1ccccc1	-10.0	5.5	0.0	0.8	12.9	.	.	.	.
O=C(Oc1cccc([N+](=O)[O-])c1)c1cc(-c2ccccc2)nc2ccccc12	-11.5	-2.6	0.0	-2.4	7.0	.	.	.	.
c1ccc(Cc2ccc(OCCn3cncn3)cc2)cc1	574.3	-11.4	0.3	-1.2	?	6.8	88.6*	9.8	93.2*
COc1ccccc1NS(=O)(=O)c1cc([N+](=O)[O-])ccc1N/N=C/c1c(C)[nH]c2ccccc12	-4.2	14.8	1.1	0.0	4.8	.	.	.	.
COc1ccc2nc3sc(C(=O)N4CCN(C)CC4)cc3cc2c1	13.3	-8.2	0.1	-1.6	-85.8*	6.4	89.2*	-2.1	93.4*
COc1c(C)cc(C(=O)C2CCCN(C(=O)c3ccc4cc[nH]c4c3)C2)cc1C (stereo not given)	41.0	18.5	0.1	3.3	5.1	.	.	.	.
O=C(Cc1ccc(Br)cc1)Nc1ccc(S(=O)(=O)N2CCCC2)cc1	10.0	.	0.0	1.1	-96.1*	33.3	?	3.2	99.3*
O=C1COc2ccc(C(=O)COC(=O)/C=C/c3ccc(Br)o3)cc2N1	-16.8	6.2	-0.2	0.3	-95.8*	11.8	98.8*	1.5	99.3*
CCc1ccc(OCC(=O)O/N=C(\N)c2cccnc2)cc1	-0.3	2.4	0.0	-2.5	-91.6*	11.2	94.7*	-2.9	96.1*
CCN(CC)CCCNC(=O)c1cc(-c2ccccc2)c(N2CCCCC2)s1	-7.9	-1.0	-0.2	-6.2	2.4	.	.	.	.
SMILES	Mot1-301 SUMO	ATG4B inhibitor	Efflux pump mplx	V-ATPase pH	AI-2 QS mod	JMH597 growth	BB721 const-QS lum	BB721 growth rt	AI-2 QS JMH597
NS(=O)(=O)c1cccc(NC(=O)CSc2ncnc3ccccc23)c1	.	-3.5	0.0	-0.8	-82.0*	5.1	85.4*	7.9	91.7*
CSCCC1NC(=O)N(CC(=O)Nc2ccc(-c3ccccc3)cc2)C1=O (stereo not given)	-5.3	-11.5	0.1	-6.7	-82.7*	-21.7	85.1*	-5.3	90.8*
Cc1nc(N2CCNCC2)c2c3c(sc2n1)CCCC3	11.2	1.4	0.2	3.6	9.3	.	.	.	.
O=C(NCCc1c[nH]c2ccccc12)c1ccc(F)cc1F	-2.1	-3.5	-0.1	-1.1	-82.2*	14.8	95.2*	11.7	96.7*
NC(=S)Nc1cc(Cl)cc(Cl)c1	7.3	1.3	-0.1	0.4	-82.2*	-12.3	64.9	-21.5	?
Cc1ccc(Nc2cc(=O)oc3ccccc23)c(C)c1	-5.8	1.1	-0.1	-3.4	11.9	.	.	.	.
C/C(=N\Nc1cc(C)nc(NCc2ccccc2)n1)c1ccc([N+](=O)[O-])cc1	8.5	-1.6	0.0	2.0	8.1	.	.	.	.
Oc1ccc(Cl)cc1CNc1nccs1	15.0	14.8	0.2	3.9	-79.5*	26.1	92.0*	38.4	91.7*
CCOC(=O)c1c(Cc2cccc(Cl)c2)c[nH]c1C	-31.2	19.3	-0.1	3.0	5.5	.	.	.	.
O=C(CCNC(=O)C1CCN(S(=O)(=O)c2ccc(F)cc2)CC1)NCc1ccc(Cl)cc1	19.8	-2.3	0.1	2.8	14.8	.	.	.	.
COc1ccc(CC(=O)NC2CCCc3ccccc32)cc1 (stereo not given)	-6.1	-12.6	0.1	0.7	9.9	.	.	.	.
COC(=O)c1cccc(NC(=O)Cn2cnc3ccccc3c2=O)c1	-9.6	-11.7	-0.1	2.5	-94.0*	12.1	98.9*	1.0	99.4*
O=C(Nc1ccc(Cc2ccncc2)cc1)c1ccc(Br)o1	6.2	6.3	0.1	-0.1	-81.4*	-12.8	88.4*	-46.7	93.8*
O=C(Nc1ncn[nH]1)c1ccc(Cl)c(Cl)c1	.	1.8	.	0.0	.	.	.	.	.
COc1ccc(C(=O)n2cnc3ccccc32)cc1	-6.1	-8.7	0.0	-0.6	11.1	.	.	.	.
CC(C)c1ccc(NC(=O)COc2nncc3ccccc23)cc1	2.7	-7.1	-0.1	1.7	-96.1*	47.4	99.5*	?	99.6*
Cc1ccccc1C(=O)OCc1nnc(-c2ccc(Cl)cc2)o1	107.8	4.8	0.0	8.3	?	-0.5	91.2*	-11.7	93.2*
